In PubChem BioAssay (NCATS) one finds Potency data, which are given here for 25 compounds.

Several values for one entry are separate records, joined by “and”; a condition that tells them apart may be missing. Equal entries are not always repeated. Records with an inconclusive call do not appear. Activity calls are given as the source filed them. Calls come from the whole dose curve; as a rule, active = well fitted curve in the direction sought with a large enough effect; inconclusive = small, poorly fitted or top-dose-only effect, or another doubt; inactive = no such curve, though single readings can be large; an effect the other way counts as inactive or inconclusive.

One assay has as its target Furin (Homo sapiens) (UniProt P09958). As to the kind of experiment: Furin counterscreen qHTS for Zika virus inhibitors (AID 1347149). Note: nearly all actives have a fitted effect of over 70% in size. Note: potency is the fitted concentration of half-maximal effect. In a few lines:
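Counterscreen measures cleavage of 2 microM BOC-RVRR-AMC, below its ~15 microM Km, by 5 nM full-length human furin at pH 7.0 after a 15-min compound preincubation. Inhibition derives from the 15-min fluorescence increase at 37C.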

Assay [1] concerns Zika virus NS2B-NS3 protease (linked construct). As to the kind of experiment: Confirmatory screen NINDS AMC qHTS for Zika virus inhibitors (AID 1347152). Note: nearly all actives have a fitted effect of over 70% in size. Note: potency is the fitted concentration of half-maximal effect. A digest of the protocol:
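Concentration-response confirmation used the NINDS linked protease (NS2B hydrophilic domain joined to NS3 protease domain), 1 nM, with a 15-min compound preincubation. Substrate, Nle-KRR-AMC at 10 microM, was read by UV fluorescence before and after 15 min.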

For assay [2], the system named is Zika virus NS2B-NS3 protease (unlinked). As to the kind of experiment: Optimization of GU AMC qHTS for Zika virus inhibitors: Unlinked NS2B-NS3 protease assay (AID 1347151). Note: nearly all actives have a fitted effect of over 80% in size. Note: potency is the fitted concentration of half-maximal effect. A digest of the protocol:
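In this qHTS, compounds acted on 25 nM unlinked Zika NS2B–NS3 in pH 8.0 Tris/Tween buffer. Cleavage of an AMC peptide ran 15 min at room temperature, to about 20% conversion.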

Assay [3] has as its system Zika virus NS2B-NS3 protease (unlinked complex). The assay can be described thus: Confirmatory screen GU AMC qHTS for Zika virus inhibitors (AID 1347153).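 For Potency: enzyme at 25 nM with substrate at 10 µM below its Km of 18.3 µM; potency is the fitted concentration of half-maximal effect.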 Note: nearly all actives have a fitted effect of over 70% in size. In a few lines: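 Fluorescence change (ex 340/em 450 nm) over 15 min, ~20% substrate conversion, normalized to no-inhibitor and no-enzyme controls, then Hill-fitted. Unlinked protease at 25 nM; AMC peptide 10 µM.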
Assay [4] can be described thus: qHTS of pediatric cancer cell lines to identify multiple opportunities for drug repurposing: Confirmatory screen for DAOY cells (AID 1347114). Note: nearly all actives have a fitted effect of over 65% in size. Note: potency is the fitted concentration of half-maximal effect. A digest of the protocol:
(§1)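 Viability measured as metabolically active cells via CellTiter-Glo luminescence following 48 hours of compound exposure, 11-point dilutions in confirmatory testing. 500-1,000 cells/well plated 5 hours before dosing; controls were DMSO and 2.3 µM bortezomib.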

Assay [5] can be described thus: qHTS of pediatric cancer cell lines to identify multiple opportunities for drug repurposing: Confirmatory screen for TC32 cells (AID 1347118).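 Note: potency is the fitted concentration of half-maximal effect; cells exposed to compound for 48 h before the read; nearly all actives have a fitted effect of over 65% in size.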 In a few lines:
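qHTS, TC32, 48 h drug treatment, CellTiter-Glo luminescence as a proxy for metabolically active cells; primary top concentration 46 µM (MIPE 11-pt, NPC 8-pt); confirmatory 11-pt.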

Assay [6] is described as follows: qHTS of pediatric cancer cell lines to identify multiple opportunities for drug repurposing: Confirmatory screen for MG 63 (6-TG R) cells (AID 1347119). Note: nearly all actives have a fitted effect of over 55% in size. Note: potency is the fitted concentration of half-maximal effect. A digest of the protocol: (§2)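 Viability after 48 h compound treatment at 37C, 500-1,000 cells/well, read as ATP luminescence with CellTiter-Glo. Primary screens used 11-point (MIPE, 0.78 nM-46 µM) or 8-point (NPC, 0.59 nM-46 µM) final concentrations; follow-up screens used 11-point dilutions.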

The nature of assay [7]: qHTS of pediatric cancer cell lines to identify multiple opportunities for drug repurposing: Confirmatory screen for U-2 OS cells (AID 1347122). Note: nearly all actives have a fitted effect of over 65% in size. Note: potency is the fitted concentration of half-maximal effect. A digest of the protocol: as §2
A short description of assay [8]: qHTS of pediatric cancer cell lines to identify multiple opportunities for drug repurposing: Confirmatory screen for Rh41 cells (AID 1347123).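 Note: 48 h compound exposure; nearly all actives have a fitted effect of over 60% in size.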 Note: potency is the fitted concentration of half-maximal effect. A digest of the protocol:
as §2

The nature of assay [9]: qHTS of pediatric cancer cell lines to identify multiple opportunities for drug repurposing: Confirmatory screen for Rh30 cells (AID 1347126). Note: nearly all actives have a fitted effect of over 55% in size. Note: potency is the fitted concentration of half-maximal effect. A digest of the protocol: as §2
Assay [10] in a line: qHTS of pediatric cancer cell lines to identify multiple opportunities for drug repurposing: Confirmatory screen for Saos-2 cells (AID 1347127). Note: nearly all actives have a fitted effect of over 60% in size. Note: potency is the fitted concentration of half-maximal effect. A digest of the protocol: as §2
A short description of assay [11]: qHTS of pediatric cancer cell lines to identify multiple opportunities for drug repurposing: Confirmatory screen for OHS-50 cells (AID 1347128).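 Note: compound exposure lasted 48 h at 37 degrees C; nearly all actives have a fitted effect of over 55% in size.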 Note: potency is the fitted concentration of half-maximal effect. A digest of the protocol:
as §2

The nature of assay [12]: qHTS of pediatric cancer cell lines to identify multiple opportunities for drug repurposing: Confirmatory screen for SK-N-SH cells (AID 1347129).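 Note: cells exposed to compound for 48 h before viability read; nearly all actives have a fitted effect of over 60% in size.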 Note: potency is the fitted concentration of half-maximal effect. A digest of the protocol:
as §2

The nature of assay [13]: qHTS of pediatric cancer cell lines to identify multiple opportunities for drug repurposing: Confirmatory screen for LAN-5 cells (AID 1347113). Note: nearly all actives have a fitted effect of over 65% in size. Note: potency is the fitted concentration of half-maximal effect. In a few lines: as §2
Assay [14] can be described thus: qHTS of pediatric cancer cell lines to identify multiple opportunities for drug repurposing: Confirmatory screen for NB-EBc1 cells (AID 1347115).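 Note: cells exposed to compound for 48 h before the viability read; nearly all actives have a fitted effect of over 45% in size.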 Note: potency is the fitted concentration of half-maximal effect. A digest of the protocol: as §2
Assay [15] is described as follows: qHTS of pediatric cancer cell lines to identify multiple opportunities for drug repurposing: Confirmatory screen for control Hh wild type fibroblast cells (AID 1347121). Note: nearly all actives have a fitted effect of over 70% in size. In a few lines:
as §2

The target of assay [16] is N-terminal Xaa-Pro-Lys N-methyltransferase 1 (Homo sapiens) (UniProt Q9BV86). As to the kind of experiment: qHTS Assay for Inhibitors of N-terminal methyltransferase 1 (NTMT1): LOPAC validation of the NTMT1 SAHH-coupled ThioGlo3 Assay (AID 1347143). Note: potency is the fitted concentration of half-maximal effect. In a few lines:
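Steps: dispense 125nM NTMT1; pin-transfer test compounds at several concentrations, with 1uM RCC1-6 peptide as control; incubate 1 min; start with reagent holding 100uM SAM, 10uM SAHH, 15uM ThioGlo3; read at 0 and 30 min.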

Assay [17] is described as follows: qHTS of pediatric cancer cell lines to identify multiple opportunities for drug repurposing: Confirmatory screen for SJ-GBM2 cells (AID 1347116). Note: nearly all actives have a fitted effect of over 60% in size. Note: potency is the fitted concentration of half-maximal effect. In a few lines: as §1
A short description of assay [18]: qHTS of pediatric cancer cell lines to identify multiple opportunities for drug repurposing: Confirmatory screen for Rh18 cells (AID 1347125). Note: nearly all actives have a fitted effect of over 55% in size. Note: potency is the fitted concentration of half-maximal effect. In a few lines: as §2

Chain of N-terminal Xaa-Pro-Lys N-methyltransferase 1 (Homo sapiens) (Q9BV86 whole entry, looked up): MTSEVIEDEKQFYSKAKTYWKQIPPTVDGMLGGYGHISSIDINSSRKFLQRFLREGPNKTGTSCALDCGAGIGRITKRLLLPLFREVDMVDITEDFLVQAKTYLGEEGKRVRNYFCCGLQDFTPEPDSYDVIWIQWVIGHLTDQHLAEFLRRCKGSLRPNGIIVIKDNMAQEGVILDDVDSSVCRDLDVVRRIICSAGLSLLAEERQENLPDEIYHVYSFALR
Chain of Furin (Homo sapiens) (P09958 whole entry, looked up): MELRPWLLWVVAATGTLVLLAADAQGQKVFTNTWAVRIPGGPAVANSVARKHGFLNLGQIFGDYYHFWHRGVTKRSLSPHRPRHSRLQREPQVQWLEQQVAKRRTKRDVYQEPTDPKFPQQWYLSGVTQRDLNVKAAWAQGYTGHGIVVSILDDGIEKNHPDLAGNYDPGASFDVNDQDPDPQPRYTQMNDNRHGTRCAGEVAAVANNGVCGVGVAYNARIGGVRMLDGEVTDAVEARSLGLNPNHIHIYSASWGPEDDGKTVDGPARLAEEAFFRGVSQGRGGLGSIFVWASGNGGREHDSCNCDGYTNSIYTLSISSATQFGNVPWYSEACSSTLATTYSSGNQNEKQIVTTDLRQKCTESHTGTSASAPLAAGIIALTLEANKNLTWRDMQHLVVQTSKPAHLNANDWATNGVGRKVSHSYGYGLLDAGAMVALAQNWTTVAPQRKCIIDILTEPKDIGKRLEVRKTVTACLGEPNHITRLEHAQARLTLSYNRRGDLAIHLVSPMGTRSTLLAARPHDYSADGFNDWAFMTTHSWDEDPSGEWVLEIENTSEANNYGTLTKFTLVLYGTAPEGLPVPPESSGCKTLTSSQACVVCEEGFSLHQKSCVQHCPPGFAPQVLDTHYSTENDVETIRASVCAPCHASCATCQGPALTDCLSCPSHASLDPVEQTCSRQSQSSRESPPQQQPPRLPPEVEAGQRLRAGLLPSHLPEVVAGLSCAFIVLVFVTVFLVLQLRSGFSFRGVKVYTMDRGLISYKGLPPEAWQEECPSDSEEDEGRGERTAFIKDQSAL

For the compound `COc1c(N2CCNC(C)C2)c(F)cc2c(=O)c(C(=O)O)cn(C3CC3)c12` (stereo unspecified), the Potency was 24.1 µM (active) and 27.1 µM (active) in the assay with Furin (Homo sapiens); 27.1 µM (active) and 30.4 µM (active) in assay [1].

For the compound `Cc1ccc(S(=O)(=O)N[C@@H](Cc2ccccc2)C(=O)CCl)cc1`, the Potency result in [2] is “inactive”.

As for `CCCc1nc(C)c2c(=O)[nH]c(-c3cc(S(=O)(=O)N4CCN(CC)CC4)ccc3OCC)nn12`, the Potency entry (in the assay with Furin (Homo sapiens); in assay [1]; in assay [3]) was “inactive” in each case.

For `COC(=O)Nc1nc2ccc(Sc3ccccc3)cc2[nH]1`, the Potency in assay [4] was 0.928 µM (active); in assay [5], 0.827 µM (active); in [6], 0.928 µM (active); in assay [7], 3.69 µM (active); in assay [8] it was 1.17 µM (active); in assay [10], 1.31 µM (active). For the same compound, the results for the Potency in assay [11] and in [12] were 1.31 µM (active) and 5.9 µM (active), respectively. The Potency entry in [9] is “inactive”.

Consider `Oc1c(Cl)cc(Cl)c2cccnc12`, for which the Potency in assay [13] is 14.7 µM (active); in [14], 18.5 µM (active); in assay [5], 8.27 µM (active); in assay [6], 11.7 µM (active); in [7], 9.27 µM (active); in [8], 14.7 µM (active). In addition, the Potency in assay [9] is 18.5 µM (active); in assay [12] it was 20.9 µM (active).

On to `O=C(O)c1ccc(-n2nc(-c3ccccc3O)nc2-c2ccccc2O)cc1`, for which the Potency entry (with Furin (Homo sapiens); in [1]; in assay [3]) was “inactive” throughout.

As to `CN1CCCC(n2nc(Cc3ccc(Cl)cc3)c3ccccc3c2=O)CC1` (stereo unspecified), the Potency entry in assay [14], in assay [6], in assay [15], in assay [7], in assay [9] and in assay [10] was “inactive” in each case. Further, the figures for the Potency in assay [5], in [8] and in assay [12] were 26.1 µM (active), 8.27 µM (active) and 20.9 µM (active), respectively.

As for `CNC1CCCN(c2c(F)cc3c(=O)c(C(=O)O)cn(C4CC4)c3c2OC)C1` (stereo unspecified), the Potency with Furin (Homo sapiens) is 7.62 µM (active) and 24.1 µM (active); in assay [1], 27.1 µM (active). Moreover, in assay [3], the Potency result is “inactive”.

Turning to `NC(=O)c1ccc2[nH]ccc2c1`, in assay [16], the Potency entry is “inactive”.

With `OCc1ccc(-c2nn(Cc3ccccc3)c3ccccc23)o1`, the Potency is 28.2 µM (active) in [16]; 27.1 µM (active) in the assay with Furin (Homo sapiens); 23.8 µM (active) in assay [2]; 24.1 µM (active) in assay [1]; 24.1 µM (active) in assay [3].

`CCCCS(=N)(=O)CCC(N)C(=O)O` (stereo unspecified): the Potency entry in [16] and in [2] was “inactive” in each case.

Regarding `CCn1cc(C(=O)O)c(=O)c2cc(F)c(N3CCNCC3)cc21`, the Potency with Furin (Homo sapiens) is 17.1 µM (active); in [1], 27.1 µM (active).

Regarding `COc1cc2nc(N3CCCN(C)CC3)nc(NC3CCN(Cc4ccccc4)CC3)c2cc1OC`, the Potency entry in [4], in [14], in assay [6], in [15] and in [16] was “inactive” throughout. The Potency in assay [17] is 0.928 µM (active); in assay [5] it was 11.7 µM (active); in assay [8] it was 0.261 µM (active); in assay [9] it was 0.147 µM (active); in assay [11], 18.5 µM (active); in assay [12] it was 8.33 µM (active). Besides, the Potency in assay [2] is 21.2 µM (active).

Regarding `NC(=O)c1cccnc1`, the Potency result in [13], in assay [4], in assay [15], in [7], in assay [8] and in assay [9] was “inactive” throughout. Also, the Potency entry in assay [10], in [11] and in assay [12] was “inactive” in each case. For the same compound, the Potency is 10.4 µM (active) in [14] and 16.5 µM (active) in assay [5].

As to `O=C(O)c1cn(C2CC2)c2cc(N3CCNCC3)c(F)cc2c1=O`, the Potency (in the assay with Furin (Homo sapiens); in assay [1]) was 24.1 µM (active) throughout.

For `O=C(NCC1CN(c2ccc(N3CCOCC3=O)cc2)C(=O)O1)c1ccc(Cl)s1` (stereo unspecified), the Potency entry in assay [4], in assay [14], in assay [17], in [15], in assay [7] and in assay [18] was “inactive” each time. Also, the Potency entry in assay [9] and in [12] was “inactive” each time. The Potency in assay [5] is 2.61 µM (active).

As to `O=C(O)C1CCCN(CCC=C(c2ccccc2)c2ccccc2)C1` (stereo unspecified), the Potency entry in assay [16] and in [2] was “inactive” each time.

For the compound `CC(C(=O)O)c1ccc2c(c1)CC(=O)c1ccccc1S2` (stereo unspecified), the Potency entry in assay [4], in assay [14], in assay [17], in assay [15], in assay [7] and in assay [8] was “inactive” throughout. The Potency result in [18], in assay [9], in [10], in assay [11] and in assay [12] was “inactive” throughout.

Consider `Cc1cccc(N(C)C(=S)Oc2ccc3ccccc3c2)c1`, for which the Potency entry in [13], in assay [17], in assay [15], in [18], in [9] and in assay [10] was “inactive” in each case. The Potency result in [11] and in assay [12] was “inactive” each time. Further, the Potency in [14] was 18.5 µM (active).

As to `CC(=O)[C@H]1CC[C@H]2[C@@H]3CCC4=CC(=O)CC[C@]4(C)[C@H]3CC[C@]12C`, the Potency in assay [5] is 5.22 µM (active); in [8], 18.5 µM (active); in assay [18] it was 23.3 µM (active); in assay [11], 26.1 µM (active). Further, the Potency result in [2] is “inactive”.

As to `COC(=O)Nc1nc2ccc(S(=O)c3ccccc3)cc2[nH]1` (stereo unspecified), the Potency was 0.928 µM (active) in assay [4]; 1.04 µM (active) in assay [5]; 1.31 µM (active) in assay [6]; 2.93 µM (active) in assay [7]; 1.04 µM (active) in [8]; 1.47 µM (active) in [10]. Also, the Potency is 2.33 µM (active) in assay [11] and 2.96 µM (active) in [12]. The Potency result in assay [15], in [18] and in assay [9] was “inactive” each time.

Regarding `CC1=C(C(=O)O)N2C(=O)[C@@H](NC(=O)C(N)c3ccccc3)[C@H]2SC1` (stereo partly specified), the Potency entry in [16] and in [2] was “inactive” throughout.

Regarding `CNC(=O)c1cc(Oc2ccc(NC(=O)Nc3ccc(Cl)c(C(F)(F)F)c3)cc2)ccn1`, the Potency in assay [13] was 23.3 µM (active); in assay [14] it was 18.5 µM (active); in assay [5], 18.5 µM (active); in [11], 18.5 µM (active); in assay [12], 20.9 µM (active); in assay [2] it was 9.87 µM (active). Moreover, the Potency entry (in assay [10]; in the assay with Furin (Homo sapiens)) was “inactive” each time.

For `CCc1c2c(nc3ccc(OC(=O)N4CCC(N5CCCCC5)CC4)cc13)-c1cc3c(c(=O)n1C2)COC(=O)[C@]3(O)CC`, the Potency is 2.93 µM (active) in assay [13]; 0.737 µM (active) in [14]; 0.465 µM (active) in assay [5]; 1.85 µM (active) in [6]; 4.14 µM (active) in assay [8]; 16.5 µM (active) in [18]. For the same compound, the Potency in assay [9] was 5.85 µM (active); in assay [10] it was 1.85 µM (active); in assay [11] it was 2.61 µM (active). Besides, in assay [15], the Potency result was “inactive”.

Turning to `CC(C)(Sc1cc(C(C)(C)C)c(O)c(C(C)(C)C)c1)Sc1cc(C(C)(C)C)c(O)c(C(C)(C)C)c1`, in the assay with Furin (Homo sapiens), the Potency entry was “inactive”.
